# The panel holds about 83,000 compounds, 20% with a hit somewhere; the sample as a whole holds those more often.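 Step 1: grow cells in 96-well plates. Step 2: add test compound at a single concentration. Step 3: incubate 48 h. Step 4: record percent growth.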 A number with no mark means an inactive call. Active and inactive are the calls of the source. How the source made its calls: active means growth percent below 10; inactive means the rest.
# System: SW-620 colon
# Test: NCI-60 one-dose screen, 48 h (100 = growth as untreated, 0 = no growth, -100 = all killed)
# Details: 10 µM unless noted
row,SMILES,growth
1,Cc1cc(=O)oc2cc(Oc3nc(-c4ccccc4)cn4c(-c5ccccc5)cnc34)ccc12,88.3%
2,Cc1ccc2c(n1)C[C@H](C(C)(C)O)CC[C@H]2C,104%
3,Nc1nc(N)c2c(n1)NC(c1cccc(Nc3ccnc4cc(C(F)(F)F)ccc34)c1)CC(c1ccc(Cl)cc1)=N2 (stereo not given),25.6%
4,C(CCCSC1=NCCN1)CCSC1=NCCN1,98.2%
5,O=S(=O)(Nc1ccc(Br)cc1)c1ccc(-c2cnc(C3CC3)o2)cc1,11.1%
6,Nc1n[nH]c2cccc(C#Cc3cccc(C(=O)Nc4ccc(Cl)c(C(F)(F)F)c4)c3)c12,61.8%
7,NC(=N\N=C/c1ccc(Cl)cc1Cl)/C(N)=N\N=C/c1ccc(Cl)cc1Cl,63.4%
8,COc1cc(C(=O)/C=C/c2c(-c3cccs3)nc3sc(C)cn23)cc(OC)c1OC,6.94% (active)
9,Nc1nc(=O)n([C@H]2CC=C(CO)O2)cc1F,90.5%
10,COc1ccc(Nc2nccc(Nc3ccc4[nH]ncc4c3)n2)cc1,24.8%
11,Cc1[nH]c(C(=O)Nc2ccccc2OC2CCNC2)c(Cl)c1Cl (stereo not given),79.8%
12,CCN1CCN(CCOc2ccc(CNc3ccc4nc(CCC5CCCCC5)[nH]c4c3)cc2)CC1,22.1%
13,O=C1NCCS(=O)(=O)/C1=C\C=C\c1cccc(C(F)(F)F)c1,28.3%
14,CCCCCCCCCCCCCC[n+]1ccc2c(C)c3c(c(C)c2c1)c1cc(O)ccc1n3CC,-72.2% (active)
15,CCCc1cc(CCC)n2nc(N)nc2n1,109%
